Composite z-score and z-score data for 4 molecules are collected here from PubChem BioAssay.

Each structure is given as a SMILES string. “And” between values parts separate entries of the source, which are not always exact repeats. Equal values may be shown once. The source made the active and inactive calls. Unless noted, the rule behind the calls is not given here.

Assay [1] is described as follows: compounds binding Alexa647 anti-His antibody – biochemical, small-molecule microarray, 635 nm fluorescence, artefact control for SMM control protein annotation, primary screen (AID 1128).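 Note: score merges feature fluorescence with signal-to-noise for each printed compound spot.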 The following applies: higher = more signal.
The test system of assay [2] is Human papillomavirus type 1a E7 protein (residues 1-88). Put plainly: HPV1a E7 small-molecule binders, primary screen, biochemical, small-molecule microarray, residues 1-88, 635 nm (AID 1129). The following applies: small-molecule microarray binding, fluorescence 635 nm; higher = more signal.
Assay [3] deals with Focal adhesion kinase 1 (Homo sapiens) (UniProt Q05397). Put plainly: PTK2 protein binding on printed compound slides – biochemical, small-molecule microarray, 635/667 nm fluorescence, BSA, DTT, primary screen (AID 1130).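 Note: composite of spot emission at 667 nm and signal to noise over triplicate slides.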 The following applies: 635 nm fluorescence, higher = more signal.
The test system of assay [4] is Fibrinogen (Alexa647-labelled). Put plainly: Alexa647-fibrinogen binding to printed small molecules – biochemical, small-molecule microarray, 635/667 nm fluorescence, artefact control for SMM control-protein annotation, profiling panel (AID 1131).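 Note: z-score merges 667 nm fluorescence with per-spot signal-to-noise over triplicate slides.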 The following applies: fibrinogen-A647 binding fluorescence, higher = more signal.
The target in assay [5] is Follistatin (Homo sapiens) (UniProt P19883). The assay is described as follows: FST protein binding to printed compounds – biochemical, small-molecule microarray, 635/667 nm fluorescence, primary screen (AID 1132). The following applies: 635 nm fluorescence, higher = more signal.
In assay [6] the target is Fibroblast growth factor 2 (Homo sapiens) (UniProt P09038). Put plainly: basic fibroblast growth factor binding to printed compounds – biochemical, small-molecule microarray, 635/667 nm fluorescence, primary screen (AID 1133). The following applies: FGF2, fluorescence 635/667, higher = more signal.
Assay [7] in a line: JC-1 mitochondrial potential readout, lung cancer cells – cell-based, A549, JC-1 fluorescence, basal, 24 h, 100 nL, profiling panel (AID 1138).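 Note: A549 lung adenocarcinoma cells under basal conditions with no added stimulus; test concentration not given here.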 The following applies: higher = more signal.
For the next assay, the system named is Lefty1. The assay is described as follows: Lefty1 protein binding to printed compounds – biochemical, small-molecule microarray, 635/667 nm fluorescence, primary screen (AID 1139). The following applies: fluorescence 635/667, higher = more signal.
Assay [8] relates to wheat germ agglutinin (Triticum aestivum), Alexa647-labelled. Put plainly: Alexa647-WGA lectin binding to printed small molecules – biochemical, small-molecule microarray, 635/667 nm fluorescence, artefact control for SMM control-protein annotation, profiling panel (AID 1140).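 Note: score merges 667 nm feature emission with signal to noise over triplicate slides.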 The following applies: WGA-A647 binding, 635 nm fluorescence, higher = more signal.
For assay [9], the target named is Luciferin 4-monooxygenase (Photinus pyralis) (UniProt P08659). Put plainly: inhibition of purified Photinus pyralis luciferase – biochemical, luminescence, purified enzyme, 2006 set, primary screen (AID 1141).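 Note: cell-free assay with purified firefly luciferase at 100 ng per well in PBS; test concentration not given here.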 The following applies: purified firefly luciferase, SteadyGlo luminescence, 30 min; higher = more signal, called active from +8 up or from −8 down.
In assay [10] the test system is Wnt5a (protein binding on small-molecule microarray). The assay is described as follows: small molecules binding Wnt5a protein – biophysical, small-molecule microarray, 635/667 nm fluorescence, primary screen (AID 1142).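 Note: fluorescence read at 667 nm with signal to noise per printed feature.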 The following applies: 635 nm fluorescence, higher = more signal.
Assay [11] in a line: ATP-based viability of Huh7 replicon cells – cell-based, CellTiter-Glo luminescence, basal, 48 h, cytotoxicity control for HCV replication inhibitor project, primary screen (AID 1143).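 Note: Huh7 hepatoma cells carrying a hepatitis C replication reporter with no stimulus; test concentration not given here.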 The following applies: higher = more signal, called active from +8 up or from −8 down. In general terms: A replicon is a self-replicating genome or part of one, used to study replication in cells.

The nature of assay [12]: Pseudomonas biofilm growth suppression – PAO1 strain, BacTiter-Glo luminescence, LB-PBS, primary screen (AID 1144). The following applies: P. aeruginosa PAO1 biofilm, 12 h, higher = more signal.
The nature of assay [13]: basal CRE-LacZ reporter activity in PC12 – cell-based, unstimulated, primary screen (AID 1145). The following applies: no forskolin, luminescence, 4.5 h, higher = more signal, called active from +8 up or from −8 down.
Assay [14] is described as follows: forskolin-driven CRE-LacZ activity in PC12 – cell-based, CRE-LacZ reporter, forskolin-stimulated, primary screen (AID 1146).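 Note: PC12 cells with 6xCRE LacZ reporter stimulated by forskolin 10 µM; beta-galactosidase reporter signal reflecting CREB driven transcription.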 The following applies: luminescence, 4.5 h, higher = more signal, called active from +8 up or from −8 down.
Assay [15] addresses Streptavidin (Streptomyces avidinii) (UniProt P22629). The assay is described as follows: compounds binding control protein streptavidin – biophysical, small-molecule microarray, 635/667 nm fluorescence, artefact control for SMM compound annotation, primary screen (AID 1147).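 Note: signal reflects streptavidin binding to arrayed compounds as a control protein.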 The following applies: higher = more signal.
Assay [16] in a line: probe aInhba binding on compound microarray – biochemical, small-molecule microarray, 635/667 nm fluorescence, primary screen (AID 1148).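 Note: score merges 667nm spot fluorescence with signal-to-noise for antibody binding to printed compounds.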 The following applies: higher = more signal.
Assay [17] addresses Torsin-1A (Homo sapiens) (UniProt O14656). Put plainly: TOR1A wild-type binding on microarray – cell lysate, small-molecule microarray, lysate, 635/667 nm, primary screen (AID 1149). The following applies: COS7 hTOR1A-WT lysate, 635 nm fluorescence, higher = more signal.
Assay [18] has the same target. Put plainly: torsin A mutant lysate binding on microarrays – cell lysate, small-molecule microarray, COS7 lysate, 635/667 nm fluorescence, primary screen (AID 1150).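 Note: score pools 667 nm emission and signal to noise measuring lysate protein binding.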 The following applies: COS7 hTOR1A mutant lysate, 635 nm fluorescence, higher = more signal.
Assay [19] has as its system Sonic hedgehog protein (Shh). Put plainly: Sonic hedgehog microarray binding compounds – biochemical, small-molecule microarray, 635/667 nm fluorescence, primary screen (AID 1151).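 Note: Shh protein binding to compounds spotted on small-molecule microarray slides; score combines spot fluorescence intensity with signal-to-noise across triplicate slides.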 The following applies: 635 nm fluorescence, higher = more signal.

Torsin-1A (Homo sapiens), sequence (O14656 whole entry, looked up): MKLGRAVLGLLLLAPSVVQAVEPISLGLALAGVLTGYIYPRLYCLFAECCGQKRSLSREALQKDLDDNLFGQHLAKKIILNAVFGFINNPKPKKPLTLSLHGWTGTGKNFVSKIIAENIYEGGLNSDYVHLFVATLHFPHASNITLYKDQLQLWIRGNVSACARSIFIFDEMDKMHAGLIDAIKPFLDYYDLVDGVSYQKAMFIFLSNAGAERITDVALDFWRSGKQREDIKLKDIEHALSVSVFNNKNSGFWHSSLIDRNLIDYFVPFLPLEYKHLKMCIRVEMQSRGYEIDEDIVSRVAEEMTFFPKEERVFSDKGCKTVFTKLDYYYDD
Focal adhesion kinase 1 (Homo sapiens), sequence (Q05397 whole entry, looked up): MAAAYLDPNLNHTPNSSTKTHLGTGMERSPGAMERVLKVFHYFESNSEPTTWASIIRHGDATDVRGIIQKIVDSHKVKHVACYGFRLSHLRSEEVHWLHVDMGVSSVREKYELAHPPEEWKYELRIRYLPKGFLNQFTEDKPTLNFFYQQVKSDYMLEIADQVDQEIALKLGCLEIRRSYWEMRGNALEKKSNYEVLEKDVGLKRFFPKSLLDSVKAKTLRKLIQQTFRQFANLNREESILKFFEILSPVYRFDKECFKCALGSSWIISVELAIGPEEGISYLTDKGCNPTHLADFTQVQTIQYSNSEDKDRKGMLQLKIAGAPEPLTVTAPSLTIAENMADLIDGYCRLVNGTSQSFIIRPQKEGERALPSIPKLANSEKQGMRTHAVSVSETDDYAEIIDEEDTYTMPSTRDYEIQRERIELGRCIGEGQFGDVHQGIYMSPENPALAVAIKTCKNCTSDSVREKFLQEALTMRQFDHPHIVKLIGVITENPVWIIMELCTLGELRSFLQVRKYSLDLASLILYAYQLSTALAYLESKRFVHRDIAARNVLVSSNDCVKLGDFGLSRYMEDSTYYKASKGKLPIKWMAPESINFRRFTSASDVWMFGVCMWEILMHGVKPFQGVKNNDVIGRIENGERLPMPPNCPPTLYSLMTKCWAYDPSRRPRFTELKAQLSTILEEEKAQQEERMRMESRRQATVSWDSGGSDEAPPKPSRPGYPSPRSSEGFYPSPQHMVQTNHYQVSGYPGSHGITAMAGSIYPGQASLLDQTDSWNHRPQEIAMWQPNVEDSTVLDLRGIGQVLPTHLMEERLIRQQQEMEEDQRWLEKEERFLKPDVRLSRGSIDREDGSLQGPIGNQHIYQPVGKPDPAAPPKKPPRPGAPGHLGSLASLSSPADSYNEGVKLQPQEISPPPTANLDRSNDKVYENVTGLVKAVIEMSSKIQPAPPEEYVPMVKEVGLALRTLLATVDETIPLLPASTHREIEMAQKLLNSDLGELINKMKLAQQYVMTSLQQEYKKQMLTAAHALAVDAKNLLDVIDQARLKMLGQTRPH
Streptavidin (Streptomyces avidinii), sequence (P22629 whole entry, looked up): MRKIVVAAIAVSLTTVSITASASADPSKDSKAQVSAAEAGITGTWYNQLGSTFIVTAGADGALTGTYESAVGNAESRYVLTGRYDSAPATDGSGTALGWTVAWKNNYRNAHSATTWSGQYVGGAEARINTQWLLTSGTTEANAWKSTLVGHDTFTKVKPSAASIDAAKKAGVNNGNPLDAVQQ
Fibroblast growth factor 2 (Homo sapiens), sequence (P09038 whole entry, looked up): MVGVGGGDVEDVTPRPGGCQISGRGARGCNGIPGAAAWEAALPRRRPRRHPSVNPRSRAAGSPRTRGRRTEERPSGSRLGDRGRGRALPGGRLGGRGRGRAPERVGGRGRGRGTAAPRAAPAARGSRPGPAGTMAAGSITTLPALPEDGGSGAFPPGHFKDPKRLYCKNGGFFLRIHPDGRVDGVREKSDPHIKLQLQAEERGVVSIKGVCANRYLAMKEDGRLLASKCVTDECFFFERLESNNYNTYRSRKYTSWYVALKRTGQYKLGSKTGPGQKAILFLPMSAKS
Luciferin 4-monooxygenase (Photinus pyralis), sequence (P08659 whole entry, looked up): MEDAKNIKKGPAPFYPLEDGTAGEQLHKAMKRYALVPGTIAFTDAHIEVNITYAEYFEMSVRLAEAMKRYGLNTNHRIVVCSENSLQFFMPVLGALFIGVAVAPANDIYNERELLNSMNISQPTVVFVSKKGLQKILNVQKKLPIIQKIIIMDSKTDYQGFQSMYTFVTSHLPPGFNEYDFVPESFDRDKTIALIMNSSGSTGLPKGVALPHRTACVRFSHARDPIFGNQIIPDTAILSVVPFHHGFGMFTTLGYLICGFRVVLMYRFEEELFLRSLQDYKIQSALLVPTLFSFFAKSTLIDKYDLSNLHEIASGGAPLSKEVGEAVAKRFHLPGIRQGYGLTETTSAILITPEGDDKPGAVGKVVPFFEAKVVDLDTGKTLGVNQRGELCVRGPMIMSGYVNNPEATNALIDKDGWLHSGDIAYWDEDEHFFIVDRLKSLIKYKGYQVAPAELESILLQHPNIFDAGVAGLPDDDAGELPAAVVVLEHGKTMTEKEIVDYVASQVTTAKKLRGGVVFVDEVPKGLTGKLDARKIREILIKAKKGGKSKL
Follistatin (Homo sapiens), sequence (P19883 whole entry, looked up): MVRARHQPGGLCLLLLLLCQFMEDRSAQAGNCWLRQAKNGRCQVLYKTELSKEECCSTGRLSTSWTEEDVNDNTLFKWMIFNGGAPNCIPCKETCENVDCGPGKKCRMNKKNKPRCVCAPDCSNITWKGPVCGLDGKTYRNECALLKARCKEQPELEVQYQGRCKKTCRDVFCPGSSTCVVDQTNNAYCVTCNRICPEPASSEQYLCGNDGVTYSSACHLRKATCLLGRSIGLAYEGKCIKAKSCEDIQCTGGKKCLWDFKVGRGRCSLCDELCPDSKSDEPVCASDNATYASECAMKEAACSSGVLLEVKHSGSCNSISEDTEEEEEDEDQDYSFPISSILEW

`CC(CO)N1C(=O)[C@@H]2C3C(=O)OCCC=C[C@H]3OC23C=CCN(c2ccc(Cl)cc2)C(=O)[C@@H]13` (stereo not given in full): the composite z-score in assay [1] was -1.31 and 1.36; in [2], -1.31 and -0.0543; in [3], 1.69 and 0.156; in [4], -0.697 and 0.363; in assay [5], -1.49 and 0.33; in assay [6], -1.73 and -0.68. Moreover, the composite z-score was -1.49 and 0.213 in the assay on Lefty1; -0.0757 and 0.684 in assay [8]; -0.396 and -0.34 in assay [10]; -0.9 and 0.152 in [15]; -0.111 and 0.0541 in [16]; -1.09 and -1.53 with Torsin-1A (Homo sapiens) [17]. The composite z-score was -2.42 and -1.49 with Torsin-1A (Homo sapiens) [18]; -0.359 and 0.829 in assay [19]. The z-score is 0.931 and 0.848 in [7]; -0.593 (inactive) and -0.731 (inactive) in [9]; -0.666 (inactive) and -0.787 (inactive) in [11]; 1.06 (inactive) and 0.664 (inactive) in assay [12]; 0.187 (inactive) and 0.325 (inactive) in [13]; -0.613 (inactive) and 0.478 (inactive) in assay [14].

In the case of `C[C@@H](ON=C1[C@H]2CCn3c(=O)n(-c4ccccc4)c(=O)n3[C@H]2[C@H](O)[C@@H]2O[C@H]12)c1cn([C@H](CO)Cc2ccccc2)nn1`, the composite z-score is 2.66 in [1]; 0.23 in assay [2]; -0.109 in assay [3]; 0.343 in assay [4]; 0.523 in assay [5]; 0.185 in assay [6]. Moreover, the composite z-score in the assay on Lefty1 is 0.467; in assay [8] it was -0.424; in assay [10] it was -0.174; in assay [15] it was 0.0375; in assay [16], -0.0313; with Torsin-1A (Homo sapiens) [17] it was 0.185. For the same molecule, the composite z-score with Torsin-1A (Homo sapiens) [18] came out at 0.199; in [19] it was 0.403. Also, the z-score is -0.546 in assay [7]; -0.116 (inactive) in [9]; 1.13 (inactive) in [11]; 0.867 (inactive) in assay [12]; -0.157 (inactive) in [13]; 1.45 (inactive) in [14].

With `CCCCN1CC=CC23O[C@@H]4C=CCCOC(=O)C4[C@H]2C(=O)N(C(C)CO)[C@@H]3C1=O` (stereo not given in full), the composite z-score in assay [1] was 2.27 and -0.329; in assay [2], -0.461 and -0.54; in [3], -0.293 and -0.0655; in assay [4], -1.04 and -0.749; in [5], -0.546 and 0.101; in [6] it was -0.579 and -0.63. Besides, the composite z-score is -0.222 and 0.172 in the assay with Lefty1; -0.558 and -0.281 in assay [8]; -0.296 and 0.339 in [10]; -1.23 and -0.178 in assay [15]; -0.143 and 0.201 in assay [16]; 0.234 and -0.131 with Torsin-1A (Homo sapiens) [17]. The composite z-score with Torsin-1A (Homo sapiens) [18] was 0.234 and 0.148; in [19], 0.173 and 0.798. In addition, the z-score in [7] is -0.224 and -0.725; in [9], -0.0385 (inactive) and -0.213 (inactive); in [11], 0.161 (inactive) and -0.214 (inactive); in assay [12], 0.781 (inactive) and 1.82 (inactive); in assay [13] it was -0.216 (inactive) and -0.204 (inactive); in assay [14], 0.405 (inactive) and -0.764 (inactive).

For the molecule `C=CCN(CCCCC)C(=O)C(c1cccs1)N(C(=O)/C=C\C(=O)O)c1c(Cl)cccc1CO` (stereo not given), the composite z-score in [1] was -2 and 0.586; in assay [2], -0.682 and -0.485; in [3], -0.519 and -0.564; in [4], -1.31 and -2.3; in assay [5] it was -1.36 and -2.16; in assay [6] it was -2.06 and -2.71. The composite z-score with Lefty1 is -1.88 and -1.54; in assay [8], -1.74 and -0.357; in assay [10], -0.473 and -1.02; in assay [15] it was -1.34 and -1.63; in [16], -0.202 and -0.233; in the assay with Torsin-1A (Homo sapiens) [17], -2.37 and -3.28. Further, the composite z-score with Torsin-1A (Homo sapiens) [18] was -0.23 and -2.06; in [19], -1.14 and -0.909. The z-score in assay [7] was -0.634 and 0.534; in assay [9] it was -0.0903 (inactive) and -0.46 (inactive); in [11], 0.497 (inactive) and 0.165 (inactive); in assay [12] it was 0.858 (inactive) and 2.29 (inactive); in assay [13] it was 0.605 (inactive) and -0.212 (inactive); in assay [14] it was 1.2 (inactive) and 0.266 (inactive).
